# Reference: the supplement of paper PMC8728848
# Shown is part of a subset that was picked to be rich in the strongest signals.
# Key:
# Experiment in all cases: glycan array binding signal (z-score within array); higher = stronger binding
# Conditions in all cases: glycan notation: IUPAC condensed, linker removed
# [1] = target: Fuc(a1-2)Gal(b1-3)GalNAc(a1-3)[Fuc(a1-2)]Gal(b1-4)Glc
# Outline: (§1)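 From the Consortium for Functional Glycomics database, 3228 arrays were curated, keeping only those whose protein sequence was available. Binding is given as a within-array Z-score averaged across arrays sharing a protein sequence and across linkers. Negative Z-scores can be read as non-binding.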
# [2] = target: Fuc(a1-2)Gal(b1-4)Fuc(a1-3)]GlcNAc(b1-2)Man(a1-3)[Fuc(a1-2)Gal(b1-4)[Fuc(a1-3)]GlcNAc(b1-2)Man(a1-6)]Man(b1-4)GlcNAc(b1-4)GlcNAc
# Outline: as §1
# [3] = target: Fuc(a1-2)Gal(b1-4)[Fuc(a1-3)]GlcNAc(b1-2)Man(a1-3)[Fuc(a1-2)Gal(b1-4)[Fuc(a1-3)]GlcNAc(b1-2)Man(a1-6)]Man(b1-4)GlcNAc(b1-4)[Fuc(a1-6)]GlcNAc
# Outline: as §1
# [4] = target: Fuc(a1-2)Gal(b1-4)[Fuc(a1-3)]GlcNAc(b1-3)Gal(b1-4)[Fuc(a1-3)]GlcNAc(b1-3)Gal(b1-4)[Fuc(a1-3)]GlcNAc
# Outline: as §1
# Fuc(a1-2)Gal6S(b1-4)Glc = target: Fuc(a1-2)Gal6S(b1-4)Glc
# Outline: as §1
# [5] = target: Fuc(a1-2)[Gal(a1-3)]Gal(b1-3)GalNAc(b1-3)Gal(a1-4)Gal(b1-4)Glc
# Outline: as §1
# [6] = target: Fuc(a1-2)[Gal(a1-3)]Gal(b1-4)[Fuc(a1-3)]Glc
# Outline: as §1
# [7] = target: Fuc(a1-2)[Gal(a1-3)]Gal(b1-4)[Fuc(a1-3)]GlcNAc
# Outline: as §1
# [8] = target: Fuc(a1-2)[GalNAc(a1-3)]Gal(b1-3)GlcNAc(b1-3)GalNAc
# Outline: as §1
# [9] = target: Fuc(a1-2)[GalNAc(a1-3)]Gal(b1-4)Glc
# Outline: as §1
# Fuc(a1-3)GlcNAc = target: Fuc(a1-3)GlcNAc
# Outline: as §1
# [10] = target: Fuc(a1-3)[Gal(b1-4)]GlcNAc6S
# Outline: as §1
# Gal(b1-3)Gal(b1-4)GlcNAc = target: Gal(b1-3)Gal(b1-4)GlcNAc
# Outline: as §1
# [11] = target: Gal(b1-3)GlcNAc(a1-6)Gal(b1-4)GlcNAc
# Outline: as §1
# [12] = target: Gal(b1-3)GlcNAc(b1-6)GalNAc
# Outline: as §1
# [13] = target: Gal(b1-4)GlcNAc(b1-2)Man(a1-3)[Gal(b1-4)GlcNAc(b1-2)Man(a1-6)]Man(b1-4)GlcNAc(b1-4)[Fuc(a1-6)]GlcNAc
# Outline: as §1
# [14] = target: Gal(b1-4)GlcNAc(b1-3)Gal(b1-4)GlcNAc
# Outline: as §1
# [15] = target: Gal(b1-4)GlcNAc(b1-3)Gal(b1-4)GlcNAc(b1-3)Gal(b1-4)GlcNAc(b1-2)[Gal(b1-4)GlcNAc(b1-3)Gal(b1-4)GlcNAc(b1-3)Gal(b1-4)GlcNAc(b1-6)]Man(a1-6)[Gal(b1-4)GlcNAc(b1-3)Gal(b1-4)GlcNAc(b1-3)Gal(b1-4)GlcNAc(b1-2)Man(a1-3)]Man(b1-4)GlcNAc(b1-4)[Fuc(a1-6)]GlcNAc
# Outline: as §1
# [16] = target: Gal(b1-4)GlcNAc(b1-3)Gal(b1-4)GlcNAc(b1-3)Gal(b1-4)GlcNAc(b1-3)Gal(b1-4)GlcNAc(b1-2)Man(a1-3)[Gal(b1-4)GlcNAc(b1-3)Gal(b1-4)GlcNAc(b1-3)Gal(b1-4)GlcNAc(b1-3)Gal(b1-4)GlcNAc(b1-2)Man(a1-6)]Man(b1-4)GlcNAc(b1-4)GlcNAc
# Outline: as §1
# [17] = target: Gal(b1-4)GlcNAc(b1-3)GalNAc
# Outline: as §1
# Gal(b1-4)GlcNAc6P = target: Gal(b1-4)GlcNAc6P
# Outline: as §1
# [18] = target: Gal3S(b1-4)[Fuc(a1-3)]Glc6S
# Outline: as §1
# GlcA(b1-6)Gal = target: GlcA(b1-6)Gal
# Outline: as §1
# [19] = target: GlcNAc(a1-3)Gal(b1-4)GlcNAc
# Outline: as §1
# [20] = target: GlcNAc(a1-4)Gal(b1-4)GlcNAc(b1-3)Gal(b1-4)Glc
# Outline: as §1
# [21] = target: GlcNAc(b1-2)Man(a1-3)[GlcNAc(b1-4)][GlcNAc(b1-2)Man(a1-6)]Man(b1-4)GlcNAc(b1-4)GlcNAc
# Outline: as §1
# [22] = target: GlcNAc(b1-2)[GlcNAc(b1-4)]Man(a1-3)[GlcNAc(b1-4)][GlcNAc(b1-2)[GlcNAc(b1-6)]Man(a1-6)]Man(b1-4)GlcNAc(b1-4)GlcNAc
# Outline: as §1
# [23] = target: GlcNAc(b1-3)Gal(b1-4)GlcNAc(b1-2)Man(a1-3)[GlcNAc(b1-3)Gal(b1-4)GlcNAc(b1-2)Man(a1-6)]Man(b1-4)GlcNAc(b1-4)[Fuc(a1-6)]GlcNAc
# Outline: as §1
binder,measurement,setting,value
LlpA (Arthrobacter sp) (protein) MGSSHHHHHHSSGLVPRGSHMTLHPETALRPGAAATSPNSRYRLLYQTDGNLVLYGPDGPLWDSGTNGHGAGACIMQADGNLVLYGPNDEYVWDTETDNNPGSRLVIQDDGNAVIYRPDGSPLWATETCQPPGSADSHVLQSGSTLTPTHGIRSANGLYGLLYQTDGNLVFYGPDGPLWDSGTNGRGAGACIMQPDGNLVLYGPHDEYVWDTETDNNPGSRLVIQDDGNAVIYRPDGNPTWVTGTH,glycan array binding signal (z-score),[1],-0.605
same,glycan array binding signal (z-score),[2],1.72
same,glycan array binding signal (z-score),[3],1.97
same,glycan array binding signal (z-score),[4],-0.294
same,glycan array binding signal (z-score),Fuc(a1-2)Gal6S(b1-4)Glc,0.733
same,glycan array binding signal (z-score),[5],-0.344
same,glycan array binding signal (z-score),[6],-1.15
same,glycan array binding signal (z-score),[7],0.864
same,glycan array binding signal (z-score),[8],2.37
same,glycan array binding signal (z-score),[9],-0.96
same,glycan array binding signal (z-score),Fuc(a1-3)GlcNAc,-0.654
same,glycan array binding signal (z-score),[10],1.84
same,glycan array binding signal (z-score),Gal(b1-3)Gal(b1-4)GlcNAc,0.043
same,glycan array binding signal (z-score),[11],-0.211
same,glycan array binding signal (z-score),[12],-0.718
same,glycan array binding signal (z-score),[13],1.04
same,glycan array binding signal (z-score),[14],-0.238
same,glycan array binding signal (z-score),[15],0.644
same,glycan array binding signal (z-score),[16],-0.527
same,glycan array binding signal (z-score),[17],-0.295
same,glycan array binding signal (z-score),Gal(b1-4)GlcNAc6P,0.159
same,glycan array binding signal (z-score),[18],2.1
same,glycan array binding signal (z-score),GlcA(b1-6)Gal,0.793
same,glycan array binding signal (z-score),[19],0.79
same,glycan array binding signal (z-score),[20],0.389
same,glycan array binding signal (z-score),[21],-0.798
same,glycan array binding signal (z-score),[22],-0.159
same,glycan array binding signal (z-score),[23],0.596
